# Source: PubChem BioAssay AID1851 (National Center for Advancing Translational Sciences (NCATS), 2009)
# About 2,600 (16%) of roughly 16,000 compounds were called active. Roughly 20% stayed inconclusive and do not appear here. A selection follows. Values without a mark were called inactive. Calls come from the whole dose curve; as a rule, active = well fitted curve in the direction sought with a large enough effect; inconclusive = small, poorly fitted or top-dose-only effect, or effect the other way; inactive = no such curve, though single readings can be large or run the other way.
# Target: Cytochrome P450 2D6 (Homo sapiens) (UniProt P10635)
# Sequence (P10635 whole entry, looked up): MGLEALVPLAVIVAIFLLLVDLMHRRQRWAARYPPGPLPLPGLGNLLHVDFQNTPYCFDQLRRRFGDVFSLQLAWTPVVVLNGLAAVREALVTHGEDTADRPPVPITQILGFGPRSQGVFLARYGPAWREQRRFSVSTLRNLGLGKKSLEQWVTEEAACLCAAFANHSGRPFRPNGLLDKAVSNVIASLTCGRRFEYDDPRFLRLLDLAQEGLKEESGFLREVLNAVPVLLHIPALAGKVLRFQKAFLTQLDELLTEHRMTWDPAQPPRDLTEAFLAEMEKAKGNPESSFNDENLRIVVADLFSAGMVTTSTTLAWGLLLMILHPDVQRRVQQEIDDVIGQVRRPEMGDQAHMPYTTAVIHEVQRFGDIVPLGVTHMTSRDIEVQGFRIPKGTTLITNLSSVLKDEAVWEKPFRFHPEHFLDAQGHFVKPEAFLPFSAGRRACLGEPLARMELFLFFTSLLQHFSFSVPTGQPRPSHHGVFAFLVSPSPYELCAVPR
# Experiment: Cytochrome panel assay with activity outcomes
# Details: recombinant CYP, pro-luciferin dealkylation, luminescence, p450-cyp2d6; series mostly up to 57.1 µM
# % is set by controls: 0 for no effect and ±100 for the full control effect.
SMILES,AC50,"activity, negative = inhibition"
Cc1ccc(-c2ccc(=O)n(CC(=O)NCCN(C)C)n2)cc1,inactive,–
O=C(O)C[C@H](S)C(=O)O,–,-2.12% [at 11.4 µM]
CC(C)(C)c1ccc(OCC(=O)NNC(=O)Cc2cccs2)cc1,inactive,–
CC(=O)N1N=C(c2cccc([N+](=O)[O-])c2)OC1c1ccccc1Cl (centres undefined),inactive,–
COC(=O)c1ccc2ccn(CC(=O)NC3CCCCC3)c2c1,inactive,–
COc1ccc2[nH]cc(CCNc3ncncc3-c3ccccc3CN(C)C)c2c1,10 µM (active),–
COc1ncc2nc(-c3cc(F)cc(F)c3)c(=O)n(C3CC3)c2n1,inactive,–
CC(O)(P(=O)(O)O)P(=O)(O)O,–,7.89% [at 25.6 µM]
O=c1c2ccccc2nc(SCc2ccccc2Cl)n1Cc1ccccc1,inactive,–
Cc1ccc(NC(=O)N(Cc2ccco2)C(C)c2ccco2)cc1C (centres undefined),inactive,–
COc1ccc(CNc2ncncc2-c2cccnc2)c(OC)c1,15.8 µM (active),–
COc1ccc(/C=N/NC(N)=S)cc1OC(=O)c1cccc2ccccc12,inactive,–
Cc1ccc(NCCC(=O)c2ccc(Cl)cc2)cc1C,inactive,–
Cc1ccc(NC(=O)/C(=C\c2cccc([N+](=O)[O-])c2)NC(=O)c2cccs2)cc1,inactive,–
CC(=O)Nc1ccc2c(c1)OCCO2,inactive,–
O=C(c1ccncc1)N1CCC[C@@]2(CCN(c3ccccc3)C2)C1,inactive,–
O=C(NCCOC(=O)c1ccc(C(=O)OCCNC(=O)c2cccnc2)s1)c1cccnc1,inactive,–
COc1ncc2ncc(=O)n(CCC#N)c2n1,inactive,–
CCOC(=O)c1sc2nc3c(cc2c1N)COC(C(C)C)C3 (centres undefined),inactive,–
CN(C)c1ccc(NC(=O)c2cccc(N3C(=O)C4C5C=CC(C5)C4C3=O)c2)cc1 (centres undefined),inactive,–
O=C(O)c1ccccc1C1c2ccccc2Oc2ccccc21,–,-7.56% [at 11.4 µM]
COCCn1c(=O)c(-c2ccc(F)cc2)nc2cncnc21,inactive,–
N[C@@H](CSS(=O)(=O)O)C(=O)O,inactive,–
Cn1cccc1C(=O)N1CCC[C@@]2(CCN(c3ccccn3)C2)C1,inactive,–

SMILES,AC50,"activity, negative = inhibition"
COc1ccc(CCN2CC34C=CC(O3)C(C(=O)NCc3ccccc3)C4C2=O)cc1OC (centres undefined),inactive,–
CCC(=O)N[C@@H]1CCc2cccc(OC)c2C1,inactive,–
COc1ccc(-c2nn3cnnc3s2)cc1OC,inactive,–
Cc1ccc(C(=O)N2CCN(c3cc(=O)[nH]nc3-c3ccccc3)CC2)cc1,inactive,–
CC(=O)ON(C(C)=O)S(=O)(=O)c1ccc(Cl)cc1,inactive,–
CC(C)[C@H]1C(=O)C(C(N)=O)=C(O)[C@]2(O)C(=O)C3=C(O)c4c(O)ccc(N(C)C)c4C[C@H]3C[C@@H]12,inactive,–
CC(=O)c1cccc(NC(=O)CSCc2ccccc2)c1,14.1 µM (active),–
CCOC(=O)c1c(C)c(C(=O)N2CCN(C(=O)c3ccco3)CC2)c(C)n1C,inactive,–
C[C@@H](C[N+](C)(C)C)OC(N)=O,inactive,–
COc1ccc(-n2c(=S)[nH]c3cc(C(=O)NCCCN4CCCC4=O)ccc3c2=O)cc1,inactive,–
O=S1(=O)C=C(Oc2ccc3ccccc3c2)c2ccccc21,inactive,–
O=C(NNC(=O)c1ccccc1-n1cccc1)c1ccccc1,inactive,–
Cc1c(NC(=O)C23CC4CC(CC(C)(C4)C2)C3)c(=O)n(-c2ccccc2)n1C,inactive,–
COc1ccc(C2N=C(N)N=C(N)N2c2ccccc2OC)cc1OC (centres undefined),7.08 µM (active),–
CCO/C([O-])=N/c1c[n+](N2CCOCC2)no1,inactive,–
Cc1nc(Oc2ccc(Cl)cc2)c2oc3ccccc3c2n1,inactive,–
O=C(CNC(=O)c1cccs1)NCC(=O)OCc1ccc(Cl)cc1Cl,3.55 µM (active),–
COc1cc(C(=O)NCC(c2cccnc2)N2CCN(C)CC2)cc(OC)c1OC (centres undefined),inactive,–
Cc1ccc(C(=O)CSc2nc(C)cc(=O)[nH]2)cc1,inactive,–
O=C(NCc1nc2ccccc2[nH]1)[C@H]1C[C@@H]1[C@H](NP(=O)(c1ccccc1)c1ccccc1)c1ccccc1,inactive,–
Cc1cccc(C)c1NC(=O)N1CCC(N2CCCCC2)CC1,inactive,–
O[C@@H](COc1cccc2ccccc12)CN1CCOCC1,–,-5.64% [at 11.4 µM]
CN(C)CCN(Cc1ccc(Cl)cc1)c1ccccn1,0.02 µM (active),–
COC(=O)[C@@]1(Cc2ccc(OC)cc2)[C@H]2c3cc(C(=O)N4CCCC4)n(CCCNc4ncc(C(F)(F)F)cc4Cl)c3C[C@H]2CN1C(=O)c1ccccc1,inactive,–

SMILES,AC50,"activity, negative = inhibition"
CC1Cc2ccccc2N1Cc1nc2cc(C(F)(F)F)ccc2c(=O)[nH]1 (centres undefined),inactive,–
COc1ccc(OC)c2[nH]c(=O)c(CCNS(=O)(=O)c3ccccc3)cc12,inactive,–
CC1=NN(c2ccc(S(=O)(=O)O)cc2)C(=O)/C1=C\c1ccc(Cl)cc1,–,5.53% [at 11.4 µM]
Cc1ccc(SCc2cc(=O)[nH]c(/N=C(\N)Nc3ccc(C)c(C)c3)n2)cc1,inactive,–
Cc1nnc(SCc2nc(N)nc(Nc3ccccc3)n2)s1,inactive,–
Brc1ccc(-c2csc(N3CCC(c4ccccc4)C3)n2)cc1 (centres undefined),inactive,–
Cc1nnc(C)n1/N=C/c1cccs1,inactive,–
O=C1C2=CC[C@H]3C(=O)N(c4cccc(Oc5ccccc5)c4)C(=O)[C@@H]3[C@@H]2[C@H](O)[C@@H]2O[C@H]12,–,1.91% [at 11.4 µM]
Cc1oc(-c2cccc(Cl)c2)[n+]([O-])c1C,inactive,–
CCCCN1CCC(COC(=O)c2cc(Cl)c(N)c3c2OCCO3)CC1,1.26 µM (active),–
O=C(c1cc2sccc2n1Cc1ccccc1)N1CCN(c2nc3ccccc3s2)CC1,inactive,–
COc1cccc(NC(=O)Cc2c(C(=O)O)[nH]c3ccccc23)c1,inactive,–
Cc1ccc(N=Nc2c(O)ccc3cc(S(=O)(=O)O)ccc23)cc1,–,4.81% [at 11.4 µM]
C#C[C@]1(O)CC[C@@H]2[C@H]3CCC4=CCCC[C@@H]4[C@@H]3CC[C@@]21C,inactive,–
CC(C)c1ccc(NC(=O)N(CCc2nc3ccccc3[nH]2)C2CCCC2)cc1,2.51 µM (active),–
Oc1ccc2ccccc2c1Cc1c(O)ccc2ccccc12,–,3.09% [at 11.4 µM]
Cn1c(-c2ccc3c(c2)OCO3)cnc1NCc1ccccc1,0.794 µM (active),–
COc1ccc(CNC(C)(C)C)cc1Cl,inactive,–
N/C(CC(=O)Nc1cc(C(F)(F)F)ccc1Cl)=N\O,–,2.47% [at 11.4 µM]
CSc1n[nH]c(-c2sccc2OCc2ccc(C)cc2)n1,inactive,–
CC(C)(C)c1ccc(O)c(CN(Cc2c(O)ccc3ccccc23)C2CCCCC2)c1,0.794 µM (active),–
C#C[C@]1(O)CC[C@@H]2[C@H]3CCc4cc(OC)ccc4[C@@H]3CC[C@@]21C,–,0.842% [at 25.6 µM]
Cc1ccc(CNc2nc(N)c([N+](=O)[O-])c(Nc3ccc(F)cc3)n2)cc1,inactive,–
O=C(Nc1ccccc1C(=O)Nc1ccc2c(c1)OCO2)c1ccco1,12.6 µM (active),–

SMILES,AC50,"activity, negative = inhibition"
COc1cc(C)ccc1OCCCOc1ccccc1Br,inactive,–
CCCCOC(=O)CCc1c(C)[nH]c(=O)c(C#N)c1C,inactive,–
CN(Cc1ccco1)c1cc(-c2ccc3c(c2)OCO3)ncn1,12.6 µM (active),–
O=C(O)CCC(=O)N1CCC[C@H]1C(=O)O,inactive,–
O=C(CCN1CCN(c2ccccc2F)CC1)Nc1ccccc1F,11.2 µM (active),–
O=C(O)c1ccccc1C(=O)Nc1ccc(S(=O)(=O)Nc2nccs2)cc1,inactive,–
Cn1c(=O)c(-c2cccs2)nc2cncnc21,inactive,–
O=C(Cc1ccc(Br)cc1)OCC(=O)c1ccc2c(c1)OCCO2,inactive,–
COc1ccccc1N1CCN(CCCNc2cc(=O)n(C)c(=O)n2C)CC1,inactive,–
CC(C)(CS)C(=O)N1CCC[C@H]1C(=O)O,–,-1.84% [at 25.6 µM]
O=C(O)c1ccccc1-c1ccccc1C(=O)Nc1ccc2c(c1)Cc1ccccc1-2,–,8.94% [at 11.4 µM]
O=C1C2[C@@H](c3ccccc3)N[C@@H](c3ccccc3)C1[C@H](c1ccccc1)N[C@H]2c1ccccc1,–,-8.91% [at 11.4 µM]
COc1c(C)c2c(c(O)c1C/C=C(\C)CCC(=O)O)C(=O)OC2,inactive,–
O=C(O)CCC(=O)c1ccc(Cl)cc1,–,11.7% [at 11.4 µM]
CCOC(=O)c1ccccc1NC(=O)CSc1cccc[n+]1[O-],inactive,–
CN1C(=O)CC[C@@H]1c1cccnc1,inactive,–
COCCN=C1Sc2nc3c(C)cccc3cc2CN1Cc1ccco1,14.1 µM (active),–
O=C(/C=C\c1ccc2c(c1)OCO2)c1ccc(F)cc1,2 µM (active),–
O=S(=O)(c1ccc(F)cc1)N1CCCC(CO)C1 (centres undefined),inactive,–
O=C(COc1ccccc1-c1ccccc1)N/N=C/c1cccc2ccccc12,inactive,–
COc1cccc(N2CCN(C(=O)Nc3ccc4c(c3)NC(=O)CO4)CC2)c1,inactive,–
O=c1cnc2cnc(Nc3ccccc3)nc2n1C[C@H]1CCCO1,inactive,–
